Assay outcomes deposited in PubChem by National Center for Advancing Translational Sciences (NCATS).
GLP1R inv ag = qHTS of GLP-1 Receptor Inverse Agonists (Inhibition Mode); Glucagon-like peptide 1 receptor (Homo sapiens), P43220; HEK293 GLP-1R CRE-luciferase, luminescence, 24 h; GLP-1R form is constitutively active; Potency, µM (series often up to 38.3 µM), without a hit: at the highest dose activity change, negative = inhibition, actives largely listed as inhibitors; actives 1.6% (n = 410,000); further: on the % scale 0 is the no-effect control and ±100 the full control effect; nearly all actives have a fitted effect of over 55% in size
Target sequence (P43220 whole entry, looked up): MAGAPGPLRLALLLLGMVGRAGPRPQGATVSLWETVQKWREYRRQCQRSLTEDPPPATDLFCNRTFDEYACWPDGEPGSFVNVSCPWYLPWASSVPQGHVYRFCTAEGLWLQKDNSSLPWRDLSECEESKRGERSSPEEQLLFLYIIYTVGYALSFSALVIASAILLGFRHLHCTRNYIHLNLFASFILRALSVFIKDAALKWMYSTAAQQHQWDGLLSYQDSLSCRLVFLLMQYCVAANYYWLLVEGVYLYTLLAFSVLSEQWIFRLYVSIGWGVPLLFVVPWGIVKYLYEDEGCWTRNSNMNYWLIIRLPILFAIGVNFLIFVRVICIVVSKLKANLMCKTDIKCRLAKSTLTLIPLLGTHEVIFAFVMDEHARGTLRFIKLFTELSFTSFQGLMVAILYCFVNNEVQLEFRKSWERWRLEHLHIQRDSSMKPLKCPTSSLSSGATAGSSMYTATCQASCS
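Inverse agonists were sought by their lowering of basal cAMP reporter luciferase output in HEK293 cells stably carrying constitutively active human GLP-1R, after 24 h compound treatment.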
ATXN viability = Viability Counterscreen for Primary qHTS for Inhibitors of ATXN expression | S2 cells (HEK-293 line with an ATXN2-luciferase reporter) viability, CellTiter-Fluor protease fluorescence, 24 h | Potency, µM (highest dose often 56.7 µM), actives largely listed as cytotoxic | actives 0.49% (n = 400,000) | AID 651635, 2014; further: nearly all actives have a fitted effect of over 40% in size
HepG2 viability = qHTS for Inhibitors of TGF-b: Cytotox Counterscreen | HepG2 CAGA-GFP viability, ATP luminescence, 18 h | Potency, µM (top dose mostly 46.1 µM), for inactives: at the highest dose activity change, negative = cytotoxicity, hits mostly cytotoxic | actives 0.76% (n = 410,000)
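CellTiter-Glo luminescence gave cytotoxicity after 18 hours at 37 degrees C. The cells were HepG2 CAGA-GFP in 1% FBS DMEM, stimulated with 500 pg/mL TGF-beta after compound addition. %Activity was normalised to no-cell wells (complete cell-killing) and DMSO (no toxicity), and curves were fitted and classified.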
TGFb SMAD3 inh = qHTS for Inhibitors of TGF-b | HepG2 CAGA-GFP TGF-b/SMAD3 reporter, GFP fluorescence, 18 h; TGF-beta stimulated, 500 pg/mL final | AID 588855, 2011 | actives 1.2% (n = 410,000) | Potency, µM (doses to about 46.1 µM), for the others: at the highest dose activity, negative = inhibition, actives largely listed as inhibitors; further: on the % scale 0 is the no-effect control and ±100 the full control effect; nearly all actives have a fitted effect of over 65% in size
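Read-out: total well GFP (ex488/em500-530) summed from mean per-cell fluorescence. Cells: HEPG2 CAGA-GFP, 1% FBS DMEM, 18 h at 37 degrees C with 500 pg/mL final TGF-beta. Unstimulated wells served as the full-inhibition control; stimulated DMSO wells = 0%.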
ATXN2 expr inh = Primary qHTS for Inhibitors of ATXN expression | actives 0.72% (n = 360,000) | HEK-293 ATXN2-luciferase reporter, luminescence, 24 h | Potency, µM (titrated, usually from 57 µM), inactives show top-dose activity change, negative = inhibition, most hits filed as inhibitors; further: on the % scale 0 is the no-effect control and ±100 the full control effect; nearly all actives have a fitted effect of over 55% in size
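qHTS (up to 57 uM final) was run with 24 h compound exposure of reporter cells at 37 °C. Each well was multiplexed: SteadyGlo luminescence measured ATXN2-luciferase expression after a fluorogenic Gly-Phe-AFC viability readout (25 uM final).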
GLP1R ag = qHTS of GLP-1 Receptor Agonists. Glucagon-like peptide 1 receptor (Homo sapiens), P43220. HEK293 GLP-1R CRE-luciferase, luminescence, 4-6 h; cells express a hypersensitive GLP-1R form. Potency, µM (series often up to 45.6 µM), for the others: top-dose activation, hits mostly activators. actives 0.007% (n = 380,000); further: % of control where 0% means no effect
* marks the source's active call; other numbers are inactive results; i = inactive; ? = inconclusive; . = no result given; ! = not active in a repeat; [ ] = remark or other dose. Rows were chosen to be rich in hits. Some 3.7% of all compounds tested hit in one or more screens of this group. The call rests on the fitted dose curve; in most records, active means well fitted curve in the direction sought with a large enough effect; inconclusive means small, poorly fitted or top-dose-only effect, or another doubt; inactive means no such curve, though single readings can be large; an effect the other way counts as inactive or inconclusive. Potency means the concentration at half of the fitted maximal effect.

SMILES	GLP1R inv ag	ATXN viability	HepG2 viability	TGFb SMAD3 inh	ATXN2 expr inh	GLP1R ag
O=C(Cn1c(SCCOc2ccccc2)nc2ccccc21)N1CCOCC1	3%	i	2%	-2%	10%	.
CC1(Cc2ccccc2Cl)C(=O)Nc2ccc(OC(F)(F)F)cc21 (stereo not drawn)	10µM*	?	-90%	11µM*	?	0%
Cc1ccsc1CN(C)c1ncnc2ccc(-c3ccoc3)cc12	.	i	-43%	11µM*	-15%	0%
COc1cccc(C2=CC(c3ccccc3O)NC(C)(C)N2)c1 (stereo not drawn)	.	.	-5%	-2%	.	.
CC(=O)Nc1sc2c(c1-c1nc3ccccc3s1)CN(C(C)C)CC2	.	i	4%	34%	3.5µM*	-19%
Cc1ccc(C(=O)N2CCN(Cc3cc(=O)n4nc(-c5ccccc5)sc4n3)CC2)cc1	8%	.	4%	-1%	.	.
Cc1ccc(S(=O)(=O)NC(CC(=O)O)c2ccccc2)cc1 (stereo not drawn)	0%	i	-1%	-15%	4%	3%
Cc1ccc(C2=NNC(c3ccc(Cl)cc3)=Nc3ccccc32)o1	7.9µM*	i	6%	-17%	5%	4%
COc1ccc(OC)c(CN2CCCC(c3nc(-c4ccncc4)ncc3-c3ccccc3C)C2)c1 (stereo not drawn)	.	i	.	.	.	.
COc1ccc(C2=NN(c3ccccc3)C(c3ccc(OC)c(OC)c3)C2)cc1 (stereo not drawn)	-7%	i	-26%	-13%	29%	1%
CC12CCC=CC1C(c1ccc(F)c(/C=C/c3ccccc3)c1)N(Cc1ccccc1)C2=O (stereo not drawn)	.	.	-6%	-1%	.	.
CC(C)c1nnc(NC(=O)C2CCN(C(=O)Nc3ccc(Cl)cc3)CC2)s1	4µM*	i	-8%	-6%	1%	14%
COc1cc(CCc2ccccc2)c(C(=O)O)c(O)c1C/C=C(/C)CCC=C(C)C	?	i	14µM*	13µM*	0%	1%
Cc1c(C(=O)N2CCCCC2)sc2ncnc(NCCN(C)C)c12	.	i	.	.	.	.
CCN1CCSc2ccc(C(=O)NCc3cccc(Br)c3)cc21	10µM*	i	-30%	0%	-11%	18%
Cc1c(C(=O)N(C)C2CCCCC2)sc2ncnc(N3CCN(c4ccccc4F)CC3)c12	13µM*	?	-11%	?	-39%	-2%
CCOc1ccccc1C1CC(=O)NC(C)=C1C(=O)OC1CCCCCC1 (stereo not drawn)	0%	i	16µM*	?	-3%	-3%
CCOC(=O)/C(=C/c1ccc(OC(F)F)cc1)C1=Nn2c(nnc2-c2ccc(Cl)cc2)SC1	?	7.9µM*	3.2µM*	?	10µM*	12%
CCCC[C@H]1COCCS(=O)(=O)N1Cc1ccc(C)cc1	?	i	-29%	-26%	-18%	-3%
CC(CCc1ccccc1)NC(=O)CNC(=S)N(Cc1cccs1)C1CCCC1 (stereo not drawn)	5µM*	i	2%	?	3%	11%
O=C(Nc1ccc(Cl)c([N+](=O)[O-])c1)c1ccc(NCCCN2CCOCC2)c([N+](=O)[O-])c1	14%	?	-15%	7%	32µM*	8%
COc1cc(OC)c2ccc(=O)oc2c1C(CCN1CCCC1)c1ccc2c(c1)OCO2 (stereo not drawn)	40%	14µM*	-14%	-7%	5%	3%
CCOC(=O)COc1ccc(Br)cc1/C=C\c1[nH]c(=O)[nH]c(=O)c1[N+](=O)[O-]	?	i	-85%	?	8%	-5%
Cc1ccc(S(=O)(=O)NCC(Nc2cccc(Cl)c2)c2ccccc2)cc1 (stereo not drawn)	11µM*	i	18µM*	11µM*	?	-6%
COc1cccc(C(=O)Nc2cc(C)on2)c1	-13%	i	-11%	-5%	.	-3%
SMILES	GLP1R inv ag	ATXN viability	HepG2 viability	TGFb SMAD3 inh	ATXN2 expr inh	GLP1R ag
Cc1ccc(C(=O)N2C(=S)C(c3ccc(F)cc3)=NC23CCN(C)CC3)cc1	?	25µM*	-50%	?	22µM*	-5%
CSCCC1NC(=O)N(C(C)C(=O)Nc2cc(Cl)cc(Cl)c2)C1=O (stereo not drawn)	11µM*	i	7%	-2%	-12%	3%
CCOC(=O)c1c(NC(C)=O)sc2c1CCC(C=O)=C2Sc1ccccc1	?	.	-46%	?	28µM*	-9%
CCc1cccc(CC)c1-n1c(SCC(=O)N2CCCc3ccccc32)nc(O)cc1=O	10µM*	i	9%	?	1%	-1%
Cc1ccc2nc(-c3ccc(O)cc3)c(Nc3ccc(Cl)cc3)n2c1	?	.	-83%	18µM*	.	.
CC(=O)N1CCc2c(sc(NC(=O)CSc3ccccc3)c2-c2nc3ccccc3s2)C1	-26%	.	-7%	-22%	.	.
NCC(c1ccccc1)c1c[nH]c2ccccc12 (stereo not drawn)	?	i	-44%	?	-19%	4%
CCOc1ccc(CN2CCN(Cc3[nH]c4ccc(OC)cc4c3C)CC2CCO)cc1 (stereo not drawn)	13µM*	i	0%	10%	-2%	6%
COc1cccc(C(=O)c2sc(NC(C)C)nc2N)c1	3.5µM*	i	39%	?	?	-27%
C[C@H](CCCC(C)(C)O)[C@H]1CC[C@H]2[C@@H]3CC=C4C[C@@H](O)CC[C@]4(C)[C@H]3CC[C@]12C	.	.	.	.	.	-3%
CC(=O)N1CC(O)CC1C(=O)O (stereo not drawn)	.	.	.	.	.	7%
CN(C)CCNc1ccc(CO)c2oc3ccc(O)cc3c(=O)c12	10µM*	27µM*	-27%	?	21µM*	-30%
CC(=Cc1ccccc1)C=C1SC(=S)N(CC(=O)O)C1=O	.	.	.	.	41%	.
Cc1cccc(CCNC(=O)C2CCCN(c3ncnc4c3nc3n4CCCCC3)C2)c1 (stereo not drawn)	?	i	-22%	-19%	-18%	-2%
CC(C)Cn1c([N+](=O)[O-])nc2c1c(=O)[nH]c(=O)n2C	?	.	11µM*	?	?	1%
CCCN1CCC(=O)N(CCC#N)CC1	.	.	32%	2%	.	.
COC(=O)c1nnn(-c2cccc(C)c2)c1C(=O)OC	15%	i	-34%	?	-6%	.
COC(=O)c1cc(C(=O)OC)n(Cc2ccc(F)cc2)c1C	?	i	-5%	8%	10%	10%
Oc1c(CN2CCOCC2)cc(CN2CCOCC2)c(O)c1O	9%	i	-9%	4%	5%	-3%
